Results with a measured potency or affinity are listed apart. Calls of active or inactive are those of the source. No rule for the calls is given here.
Target: Kelch-like ECH-associated protein 1 (Homo sapiens) + Nuclear factor erythroid 2-related factor 2 (Homo sapiens) (UniProt Q14145+Q16236)
Experiment: disruptors of Keap1 binding to Nrf2 peptide – biochemical, fluorescence polarization, cherry-picked samples, dose response (AID 588683);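 also: Kelch domain of Keap1 binding a fluorescein-labelled 9mer Nrf2 peptide; more negative means stronger inhibition of peptide binding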
Details: plate reader; series mostly up to 26 µM

Chain of Kelch-like ECH-associated protein 1 (Homo sapiens) + Nuclear factor erythroid 2-related factor 2 (Homo sapiens) (Q14145 whole entry, looked up, the tested form may be a part): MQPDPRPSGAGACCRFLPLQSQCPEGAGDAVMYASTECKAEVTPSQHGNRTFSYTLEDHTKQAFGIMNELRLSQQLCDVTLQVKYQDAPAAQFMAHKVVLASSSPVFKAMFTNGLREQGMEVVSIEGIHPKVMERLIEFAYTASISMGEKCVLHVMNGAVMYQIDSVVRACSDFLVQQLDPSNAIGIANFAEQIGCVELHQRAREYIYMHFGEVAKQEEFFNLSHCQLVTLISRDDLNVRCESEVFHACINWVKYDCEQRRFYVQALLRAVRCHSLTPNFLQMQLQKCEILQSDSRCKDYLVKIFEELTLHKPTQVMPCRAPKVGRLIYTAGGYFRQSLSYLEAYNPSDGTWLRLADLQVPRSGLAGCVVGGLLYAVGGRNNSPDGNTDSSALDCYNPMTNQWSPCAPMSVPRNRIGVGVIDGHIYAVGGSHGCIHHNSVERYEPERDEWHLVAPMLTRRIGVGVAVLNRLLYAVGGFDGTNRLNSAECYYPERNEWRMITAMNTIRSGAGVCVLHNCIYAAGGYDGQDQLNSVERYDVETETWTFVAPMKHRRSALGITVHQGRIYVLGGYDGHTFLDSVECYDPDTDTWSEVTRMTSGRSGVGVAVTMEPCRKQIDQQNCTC
Chain of Kelch-like ECH-associated protein 1 (Homo sapiens) + Nuclear factor erythroid 2-related factor 2 (Homo sapiens) (Q16236 whole entry, looked up, the tested form may be a part): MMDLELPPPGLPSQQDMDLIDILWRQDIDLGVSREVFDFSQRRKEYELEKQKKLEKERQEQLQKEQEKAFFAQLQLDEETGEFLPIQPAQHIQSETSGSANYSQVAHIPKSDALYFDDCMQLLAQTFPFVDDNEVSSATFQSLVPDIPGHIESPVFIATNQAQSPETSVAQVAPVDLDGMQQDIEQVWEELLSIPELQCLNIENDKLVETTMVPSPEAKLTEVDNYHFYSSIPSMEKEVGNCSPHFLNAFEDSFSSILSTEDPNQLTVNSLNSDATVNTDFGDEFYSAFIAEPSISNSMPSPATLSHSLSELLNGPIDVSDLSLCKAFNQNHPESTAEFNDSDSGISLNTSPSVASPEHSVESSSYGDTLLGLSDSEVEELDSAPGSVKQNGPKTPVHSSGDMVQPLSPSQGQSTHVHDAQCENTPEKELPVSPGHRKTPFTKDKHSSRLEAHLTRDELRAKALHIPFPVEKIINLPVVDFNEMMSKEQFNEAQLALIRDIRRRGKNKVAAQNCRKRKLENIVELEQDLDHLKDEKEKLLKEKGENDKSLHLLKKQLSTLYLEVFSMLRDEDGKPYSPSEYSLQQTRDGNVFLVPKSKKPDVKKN

Which outcome does the source give for `O=C(/C=C/c1ccccc1Cl)NCCCn1ccnc1` here?
The outcome was “inactive”.

`CCN1/C(=C\c2ccc3ccccc3[n+]2CC)Sc2cc(C)ccc21` was tested. Which outcome did it give?
Its outcome is “inactive”.

`O=c1[nH]c(/C=C/c2cccc3ccccc23)nc2ccccc12` was tested. Which outcome did it give?
The outcome was “inactive”.

With `COc1ccc(NC(=S)N2CCN(Cc3ccc(C)cc3)CC2)cc1` as the compound, how does the outcome read?
Its outcome is “inactive”.

How did the outcome turn out when `CCOc1ccccc1C=C1SC(=S)NC1=O` was run?
Its outcome is “inactive”.

For `O=C(O)CC(Cn1cnnn1)c1ccccc1` (stereo not given), which outcome is on record?
Its outcome is “inactive”.

`CCCCCC(=O)N1CCCC1` was tested. Which outcome did it give?
Its outcome is “inactive”.

Which outcome does the source give for `N=c1c(C(=O)NC2CCCC2)cc2c(=O)n3ccccc3nc2n1C1CCCCC1` here?
Its outcome is “inactive”.

For `NC(=O)COc1ccc(NC(=O)CC23CC4CC(CC(C4)C2)C3)cc1`, which outcome is on record?
Its outcome is “inactive”.

For `Cc1cscc1NC(=O)/C=C/C(=O)O`, which outcome is on record?
Its outcome is “inactive”.

For `CCCCC1OC23CCCCC2C(C#N)(C(=N)O3)C1(C#N)C#N` (stereo not given), which outcome is on record?
The outcome was “inactive”.

With `O=C1c2ccccc2-c2onc3ccc(Oc4ccccc4)c1c23` as the compound, how does the outcome read?
Its outcome is “inactive”.

`c1ccc(-n2ncc3c(NCC4CCCO4)ncnc32)cc1` (stereo not given) was tested. Which outcome did it give?
The outcome was “inactive”.

For `COc1ccccc1N(C)S(=O)(=O)c1ccc(C(=O)NCc2ccccc2CN2CCCC2)cc1`, which outcome is on record?
The outcome was “inactive”.

How did the outcome turn out when `Cc1ccc2cc(CN(CCCO)S(=O)(=O)c3cccc4nsnc34)c(=O)[nH]c2c1C` was run?
Its outcome is “inactive”.

With `CCOc1ccc2noc3c2c1C(=O)c1ccccc1-3` as the compound, how does the outcome read?
The outcome was “inactive”.

`c1ccc(Nc2nc3ccccc3n3nnnc23)cc1` was tested. Which outcome did it give?
Its outcome is “inactive”.

How did the outcome turn out when `COc1cc(Cl)c(C)cc1NCC(=O)Nc1cccc(S(=O)(=O)N2CCCC2)c1` was run?
Its outcome is “inactive”.

With `CN(C)c1ccc(/C=N/NC(=O)CCC(=O)NCc2ccccc2)cc1` as the compound, how does the outcome read?
The outcome was “inactive”.

How did the outcome turn out when `COc1ccccc1Cn1c(=S)[nH]c2ccccc2c1=O` was run?
Its outcome is “inactive”.
